Reference: the supplement of paper PMC6555819

Legend:
Test in all cases: PBM binding z-score (relative to random genomic background probes); higher = stronger binding; sequences stand for … in GC…GCGATTGACAGCGTAGAATGAAGG
[1] = test system: FXR:RXRa (NR concentration 270 nM, RXRa partner concentration 90 nM)
How it was run: (§1)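 Custom Agilent 4×180K protein-binding microarrays carried double-stranded probes, each with a 34-nt variable region. These regions held direct-repeat seeds, single-nucleotide variants, half-site ablations and random human genomic background sequences. Ligand-free nuclear receptor dimers were incubated on the arrays for 1 h, antibodies against each partner (one per run) detected binding, and scanned fluorescence was regression-normalized. Binding z-scores take the random background probes as reference.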

[2] = test system: LXRa:RXRa (NR concentration 270 nM, RXRa partner concentration 90 nM)
How it was run: as §1

[3] = test system: LXRa homodimer (NR concentration 270 nM)
How it was run: as §1

[4] = test system: LXRb:RXRa (NR concentration 270 nM, RXRa partner concentration 90 nM)
How it was run: as §1

[5] = test system: LXRb homodimer (NR concentration 270 nM)
How it was run: as §1

[6] = test system: PPARa:RXRa (NR concentration 270 nM, RXRa partner concentration 90 nM)
How it was run: as §1

[7] = test system: PPARg:RXRa (NR concentration 180 nM, RXRa partner concentration 90 nM)
How it was run: as §1

[8] = test system: PPARg:RXRa 270nM:90nM, anti-RXR (NR concentration 270 nM, RXRa partner concentration 90 nM)
How it was run: as §1

[9] = test system: PPARg:RXRa 30nM:10nM, anti-RXR (NR concentration 30 nM, RXRa partner concentration 10 nM)
How it was run: as §1

[10] = test system: PPARg:RXRa 90nM:30nM, anti-RXR (NR concentration 90 nM, RXRa partner concentration 30 nM)
How it was run: as §1

Sequence	PBM binding z-score [1]	PBM binding z-score [2]	PBM binding z-score [3]	PBM binding z-score [4]	PBM binding z-score [5]	PBM binding z-score [6]	PBM binding z-score [7]	PBM binding z-score [8]	PBM binding z-score [9]	PBM binding z-score [10]
GCGACTGGGGCAAGGCAGGTTACCATAAGGTTGG	-0.183	0.247	-0.418	-0.0825	-0.867	0.979	0.978	0.49	-0.677	0.000745
AGTCAAAGTTCAGGACGAGGTAACGCAAAGCACG	3.93	3.88	1.08	2.03	0.0872	3.33	4.31	4.9	1.97	3.87
TCTATTAGTTGATTAGAGCAACCGAAACAGCGGA	0.47	0.476	0.0625	0.326	0.361	0.484	-0.0852	1.56	3.21	2.38
AATACAGGGTCACTAGGCCAGAGCAGGTACGAAT	5.98	5.08	0.784	3.77	0.86	5.66	7.53	6.45	3.36	5.53
CAGCCTAGGTCAGGGCCAGTATCGGAGGAACGTT	1.55	0.907	-0.258	0.354	-1.03	1.91	0.418	0.759	-0.713	0.129
ACTAGCAGGGCAAGTTTGGGTCACTCAAACAAAG	1.11	0.854	-0.346	1.07	-0.746	1.85	0.29	0.531	-0.392	0.0112
GCTAGTTGGTCAGTAAAAGGTCACCCACCGGTCG	3.38	4.1	4.23	3.6	0.649	4.11	2.48	4.29	2.04	3.67
CCGACTTGGGCAAGGTTACCATAACGCACAGCCA	0.05	0.652	-0.339	0.538	-0.76	0.821	0.77	0.417	-0.317	0.00151
TCTACTAGTTGATTAGGGCAACCGAAACAGCGGA	-0.0181	-0.4	-0.422	0.0832	-0.553	0.777	0.366	1.66	3.06	2.31
CGTCAAAGTTCAAGGAAACGTAACAGAAAGCAGC	5.45	5.15	1.92	2.97	0.958	4.11	3.58	4.4	1.69	3.29
CGTCCAAGGTCAAAGGTCAGTCAAGAGATGACGG	8.41	6.97	3.05	6.77	1.83	7.07	10.9	8.99	7.83	9.18
TGAATGAGGTTATAAGATCCGGGAACGTTGCAAA	1.15	1.21	-0.3	0.909	-0.0595	2.45	1.01	1.33	0.723	1.15
TAGCGTAGGTCATTCAGGGGCCAGTATAGAAAGC	4.91	4.31	0.816	3.43	1.24	4.19	1.8	2.55	0.626	1.6
CCTCGGAGGAAAACAGGAGGTCAGAGCTGCCAGA	0.663	1.69	1.63	1.44	-0.702	2.13	0.128	-0.0182	-0.762	-0.104
CCTATTAGTTCACCATAAGGGCAACCGAAGCTCG	1.35	2.07	0.985	1.29	0.844	1.67	0.515	0.652	-0.043	0.491
CGAACGAGGGCATAAGTTGATAGCAAATGCCGAT	0.0955	-0.0152	-0.319	0.143	-0.74	1.49	1.93	2.59	0.799	2.34
TCATCTAGGTAAAAGGTGAAAGTCGGTGTGGTAA	1.68	1.89	0.186	1.97	0.11	5.64	10	9.2	8.75	10.8
TCTATTAGTTGATTAGGGAAACCGAAACAGCGGA	0.843	0.826	0.343	0.602	0.852	0.623	-0.0137	2.16	3.69	3.2
CGTCCAAGGTCAGAGAGGTCGGTGAATGCCGAGT	4.71	3.52	0.408	2.4	-0.461	3.87	2	2.92	0.323	1.8
TCTTGTAGATCAGCAGGAGGTTAAGAAAGATCGA	-0.201	0.985	-0.411	0.538	-0.736	1.03	-0.21	1.36	2.16	1.74
ATCTCTAGTTAAGACTCAGTTCAGTGAAGAACGC	0.381	0.546	0.699	0.459	0.922	-0.0115	-0.0269	0.419	0.293	0.347
TGTCAAGGTTCAAAGGTAACGTAAGTATCCACAC	6.06	5.12	1.39	3.74	0.581	5	6.29	6.26	3.14	5.92
AGAACGAGGGAAATGAGTTGATAGCACGGGTGGC	-0.469	-0.525	-0.561	-0.828	-0.449	-0.481	0.813	-0.497	-0.0468	-0.319
TCTGCTAGGTCAGTTGGTCAGATAACGAGCTGCC	1.05	0.831	-0.457	0.683	0.181	1.36	0.922	1.72	1.53	1.68
TCAAATAGGTAAACAGGTGAAAGTCCGTAAGTTA	0.954	0.935	0.164	0.968	-0.112	2.28	2.64	3.76	4.64	4.28
